Hit rate of the full screen: of about 110,000 compounds, about 420 (0.38%) were called active. Rule as the data show it: active = inhibition above about 30% (passing the limit was not always enough); inconclusive = no clear call, values can overlap the other calls. For the sample, actives were picked, then their nearest neighbours and some compounds at random.
Tested on: RmlC (dTDP-4-dehydrorhamnose 3,5-epimerase) and RmlD (dTDP-4-dehydrorhamnose reductase), coupled enzyme assay
Experiment: RmlC and RmlD coupled enzyme inhibitors, primary screen, biochemical, 384-well, compound mixtures, retest (AID 1532)
Conditions: 384-well mixture HTS, at 5.5 µM, stronger effect = higher value
[1] = measured here: mean retest inhibition

Row | SMILES | inhibition | inhibition [1]
1 | CCOC(=O)C[C@H]1c2ccc(C(F)(F)F)cc2S(=O)(=O)N1c1ccccc1 | -16.1% (inactive) | –
2 | C=C1CCN([C@@H](Cc2ccccc2)C(=O)N2CCOCC2)S(=O)(=O)c2ccccc21 | -7.13% (inactive) | –
3 | COC(C[C@H](O)CC(=O)[C@@H](C)OCc1ccccc1)OC | 5.9% (inactive) | –
4 | CC(=O)Nc1ccc(NC(=O)c2sc3nc4c(c(-c5ccc(C)cc5)c3c2N)CCC4)cc1 | 47.9% (active) | 82.8%
5 | COC(C[C@H](O)CC(=O)COCc1ccccc1)OC | -6.86% (inactive) | –
6 | C#CCNC(=O)[C@H](Cc1ccc(C(=O)c2ccccc2)cc1)NC(=O)OC(C)(C)C | -13.5% (inactive) | –
7 | NC(=O)CC[C@@H]1NC(=O)[C@H](CO)NC(=O)c2cc([N+](=O)[O-])cc(I)c2NCC[C@@H](C(N)=O)NC1=O | -1.33% (inactive) | –
8 | COC(=O)CCCC1=CC2=CC(=O)C(C)(OC(=O)c3cccs3)C(=O)C2=CN1c1cccc(C#N)c1 (centres undefined) | -9.55% (inactive) | –
9 | CC(NC(=O)Nc1ccccc1)C(c1cccs1)N1CCN(c2ccccc2)CC1 (centres undefined) | 10.1% (inactive) | –
10 | C=C1CCN([C@H](C(=O)NCc2cc(OC)c(OC)c(OC)c2)C(C)C)S(=O)(=O)c2ccccc21 | 5.25% (inactive) | –
11 | CCn1c(=N)c(S(=O)(=O)c2ccc(F)cc2)cc2c(=O)n3ccccc3nc21 | -13.4% (inactive) | –
12 | C/C=C(\C)C(=O)N1CC2(CC(c3cccc(NC(=O)CCCCC)c3)=NO2)C[C@@H]1C(N)=O (some centres undefined) | -5.61% (inactive) | –
13 | Cc1cn(C)c(=O)n(C)c1=O | -2.57% (inactive) | –
14 | O=C1N[C@H](Cc2ccccc2)C(=O)N[C@H]1Cc1cn(S(=O)(=O)c2ccccc2)c2ccccc12 | -14.5% (inactive) | –
15 | CCCn1c(=NC(C)=O)c(C(=O)OCC)cc2c(=O)n3ccccc3nc21 | 48.4% (active) | 60.1%
16 | O=C(NCc1ccccc1)c1onc(CSc2ccncc2)c1C(=O)NCc1ccccc1 | 2.05% (inactive) | –
17 | COc1ccc(CN2CC[C@H]3C=CC[C@@H](C(=O)N4CCOCC4)[C@H]3C2=O)cc1OC | 7.97% (inactive) | –
18 | CCOC(=O)c1c(NC(=O)C(C)Sc2c[nH]c3ccccc23)sc2c1CCC2 (centres undefined) | -9.18% (inactive) | –
19 | Cc1cccc(NC(=O)c2sc3nc4c(c(-c5ccco5)c3c2N)CCC4)c1 | 20.3% (inactive) | –
20 | COC(=O)CCCC1=CC2=CC(=O)C(C)(OC(=O)c3cccs3)C(=O)C2=CN1CC1CC1 (centres undefined) | 1.92% (inactive) | –

Row | SMILES | inhibition | inhibition [1]
21 | CN(C(=O)C1CCOC1)c1nnc(-c2cccnc2)s1 (centres undefined) | -5.38% (inactive) | –
22 | O=C1NC[C@@H](Cc2ccc(O)cc2)N(CCc2cccc(F)c2)C1=O | 6.42% (inactive) | –
23 | COC(C[C@@H]1O[C@@H]1C(=O)[C@H](C)OCc1ccccc1)OC | -11.7% (inactive) | –
24 | CCC1(CC)C(=O)C2=C3C1[C@H](C(=O)OC)C=C(C(=O)OC)C[C@H]3[C@H]1C(=O)N(Cc3ccccc3)C(=O)[C@H]1[C@H]2C (some centres undefined) | -0.95% (inactive) | –
25 | CCO[C@@H]1OC(C(=O)N2CCOCC2)=C[C@H](C)[C@H]1CCCO | -9.82% (inactive) | –
26 | CCN1C(=O)N[C@@H](c2ccccc2)[C@H](C(C)=O)[C@H]1C | -8.96% (inactive) | –
27 | CCCC[C@@H]1CN=C(N)N1CCc1cccc(F)c1 | 4.76% (inactive) | –
28 | COc1ccc2c(c1)CCNC2Cc1ccc(OC)c(O)c1 (centres undefined) | -40.5% (inactive) | –
29 | C#CCOCCOCCOCCNc1nc(N2CCN(C(=O)[C@H](CCC(=O)O)n3cc(C(N)CO)nn3)CC2)nc(N2CCN(C(=O)[C@H](Cc3ccc(O)cc3)n3cc(C(N)[C@H](C)CC)nn3)CC2)n1 (some centres undefined) | 7.3% (inactive) | –
30 | Cc1c(NC(=O)c2coc(=O)c(Br)c2)c(=O)n(-c2ccccc2)n1C | 75.6% (active) | 104%
31 | COC(=O)COc1cccc2c(=O)n(CC(=O)NCCc3ccc(OC)c(OC)c3)ccc12 | 9.94% (inactive) | –
32 | CCO[C@H]1OC(C(=O)O)=C[C@@H](C2CCCCC2)[C@@H]1CCCO | -6.81% (inactive) | –
33 | C#CCOCCOCCOCCNc1nc(N2CCN(C(=O)[C@H](CCC(=O)O)n3cc(C(N)CO)nn3)CC2)nc(N2CCN(C(=O)[C@H](CCCCN)n3cc(C(N)CC(C)C)nn3)CC2)n1 (some centres undefined) | 12.9% (inactive) | –
34 | COc1ccc(-c2nnc(SCC(=O)c3ccc4c(c3)OCCO4)o2)cc1 | -6.96% (inactive) | –
35 | c1ccc(-c2cn3cccnc3n2)cc1 | 70% (active) | 81.6%
36 | CC1(OC(=O)CCc2ccccc2)C(=O)C=C2C=C(c3ccc(C#N)cc3)N(CCc3ccccn3)C=C2C1=O (centres undefined) | 3.85% (inactive) | –
37 | CC(=O)n1cc([C@@H]2C=C(C(=O)N3CCN(Cc4ccc5c(c4)OCO5)CC3)O[C@H](OCc3ccc(CO)cc3)C2)c2ccccc21 | 5.68% (inactive) | –
38 | COc1ccc(-c2csc(N3CCN(Cc4ccc5c(c4)OCO5)CC3)n2)cc1 | 25.8% (inactive) | –
39 | CC(=O)N[C@H]1[C@H]([C@H](O)[C@H](O)CO)OC(C(=O)O)=C[C@@H]1O | 1.59% (inactive) | –
40 | CN1CCN(C(CNS(=O)(=O)c2cccs2)c2cccnc2)CC1 (centres undefined) | -1.39% (inactive) | –

Reference: PubChem BioAssay AID1532 (PCMD, 2009)
